This passage reports composite z-score and z-score results from PubChem BioAssay.

The structures appear in SMILES notation. Activity calls are given as the source filed them.

The subject of experiment [1] is PRMT1 (protein arginine N-methyltransferase 1). Kind of experiment: PRMT1 binders on small-molecule microarrays, primary screen, biochemical, small-molecule microarray, 635 nm fluorescence (AID 1088).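 Further: binding of Prmt1 protein to compounds spotted on small-molecule microarray slides.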 The note with it: small-molecule microarray binding, higher = more signal.
Experiment [2] can be described thus: yeast growth modulation, basal conditions, primary screen, YJM789 clinical isolate, OD600, 24 h (AID 1089).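 Further: growth of clinical yeast isolate S. cerevisiae YJM 789 seeded 1000 cells per well; test concentration not given here.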 The note with it: S. cerevisiae YJM789 growth, higher = more signal, called active from +8 up or from −8 down.
A short description of experiment [3]: fission yeast growth modulation, primary screen, strain 972, OD600, 24 h, no modulator (AID 1090).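 Further: basal condition with compound alone and no growth modifier present; test concentration not given here.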 The note with it: S. pombe 972 growth, higher = more signal, called active from +8 up or from −8 down.
The nature of experiment [4]: S. cerevisiae growth modulation with rapamycin, primary screen, strain BY4716, OD600, 96 h (AID 1091). Further: test concentration not given here. Conditions: higher = more signal, called active from +8 up or from −8 down.
For experiment [5], the target named is Torsin-1A-interacting protein 2 (Homo sapiens) (UniProt Q8NFQ8). Kind of experiment: LULL1 binders on small-molecule microarray, primary screen, cell lysate, human LULL1 lysate, 635/667 nm fluorescence (AID 1092).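 Further: probe is lysate of COS7 cells overexpressing human LULL1; score merges per-feature 667 nm fluorescence with signal-to-noise.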 The note with it: hLULL1 lysate binding, 635 nm fluorescence, higher = more signal.
Experiment [6] can be described thus: E. coli growth modulation, two-sided OD650, primary screen, E. coli filamentation project, strain DRC41, 24 h (AID 1093).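 Further: MC1000 strain lacking acrAB efflux and sulA so SOS filamentation is blocked; test concentration not given here.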 The note with it: OD650, 24 h, higher = more signal, called active from +8 up or from −8 down.
Experiment [7] in a line: small-molecule microarray binders of probe aLefty2, primary screen, biochemical, biotinylated probe, 635/667 nm fluorescence (AID 1094).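 Further: score merges spot fluorescence near 667 nm with spot signal-to-noise ratio.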 Conditions: higher = more signal.
The subject of experiment [8] is Noggin (protein binding on small-molecule microarray). In words: Noggin binders on small-molecule microarray, primary screen, biochemical, 635/667 nm fluorescence (AID 1095).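 Further: score merges 667 nm feature fluorescence with signal to noise over triplicate slides.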 Conditions: 635 nm fluorescence, higher = more signal.
In experiment [9] the target is Neurogenic locus notch homolog protein 3 (Homo sapiens) (UniProt Q9UM47). In words: NOTCH3 binders on small-molecule microarray, primary screen, biochemical, 635/667 nm fluorescence (AID 1096). Conditions: NOTCH3 binding, 635 nm fluorescence, higher = more signal.
Experiment [10] in a line: small-molecule microarray binders of probe aEGFR, primary screen, biochemical, biotinylated probe, 635/667 nm fluorescence (AID 1097).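 Further: probe is a biotinylated anti-EGFR antibody binding compounds printed on slides; score combines fluorescence near 667 nm and signal to noise of each spot.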 Conditions: higher = more signal.
Experiment [11] relates to Plasmodium falciparum Sir2 (PF13_0152, Sir2A). Kind of experiment: pfSir2 binders on small-molecule microarrays, primary screen, biochemical, small-molecule microarray, 635 nm fluorescence (AID 1098).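 Further: score merges spot fluorescence intensity with its signal-to-noise ratio.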 Conditions: small-molecule microarray binding, fluorescence 635 nm; higher = more signal.
Experiment [12] in a line: small-molecule microarray binders of probe aDKK1, primary screen, biochemical, biotinylated probe, 635/667 nm fluorescence (AID 1099).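 Further: score merges 667nm spot fluorescence with signal to noise across triplicate slides; reference of the scale not given here.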 Conditions: higher = more signal.
Experiment [13] is described as follows: small-molecule microarray binders of probe aCHRDL2, primary screen, biochemical, biotinylated probe, 635/667 nm fluorescence (AID 1100). Conditions: higher = more signal.
Experiment [14] is described as follows: splicing luciferase reporter signal modulators, primary screen, spliceosome inhibition project, cell-based, HEK293, splice +/- reporter (AID 1101).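 Further: HEK293 cells carrying a splicing-competent luciferase reporter gene; test concentration not given here.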 The note with it: luminescence, 24 h, higher = more signal, called active from +8 up or from −8 down. A general note: A reporter such as luciferase makes a cellular process visible.
Experiment [15] deals with Fibroblast growth factor 10 (Homo sapiens) (UniProt O15520). Kind of experiment: FGF10 binders on small-molecule microarrays, primary screen, biochemical, small-molecule microarray, 635 nm fluorescence (AID 1102). The note with it: FGF10 binding, fluorescence 635 nm, higher = more signal.
Experiment [16] relates to glycogen synthase kinase-3 (GSK3A per assay name; protocol says GSK3B). In words: GSK3 binders on small-molecule microarrays, primary screen, biochemical, small-molecule microarray, 635 nm fluorescence, GSK3A (AID 1103). Further: the record names both GSK3A and GSK3B. Conditions: small-molecule microarray binding, fluorescence 635 nm; higher = more signal.
Experiment [17] deals with Epidermal growth factor receptor (Homo sapiens) (UniProt P00533). In words: EGFR binders on small-molecule microarrays, primary screen, biochemical, small-molecule microarray, 635 nm fluorescence (AID 1104).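 Further: score merges 667 nm emission intensity with spot signal to noise over triplicate slides.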 Conditions: EGFR binding, higher = more signal.
The target in experiment [18] is Follistatin-related protein 3 (Homo sapiens) (UniProt O95633). Kind of experiment: FSTL3 binders on small-molecule microarrays, primary screen, biochemical, small-molecule microarray, 635 nm fluorescence (AID 1105).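 Further: score merges emission near 667 nm and signal to noise per printed spot across three slides.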 The note with it: FSTL3 binding, higher = more signal.
Experiment [19] addresses Dickkopf-related protein 1 (Homo sapiens) (UniProt O94907). In words: DKK1 binders on small-molecule microarrays, primary screen, biochemical, small-molecule microarray, 635 nm fluorescence scan (AID 1106).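 Further: score merges emission near 667 nm with signal to noise over three replicate slides.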 The note with it: DKK1 binding, higher = more signal.
In experiment [20] the test system is Inhibin beta A chain (activin A). In words: INHBA (activin A) binders on microarrays, primary screen, biochemical, small-molecule microarray, 635 nm fluorescence scan (AID 1107).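 Further: mouse activin A protein probed at 4.33 µg/mL on printed slides; score merges bound-protein fluorescence near 667 nm with spot signal-to-noise.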 Conditions: small-molecule microarray binding, higher = more signal.

Chain of Follistatin-related protein 3 (Homo sapiens) (O95633 whole entry, looked up): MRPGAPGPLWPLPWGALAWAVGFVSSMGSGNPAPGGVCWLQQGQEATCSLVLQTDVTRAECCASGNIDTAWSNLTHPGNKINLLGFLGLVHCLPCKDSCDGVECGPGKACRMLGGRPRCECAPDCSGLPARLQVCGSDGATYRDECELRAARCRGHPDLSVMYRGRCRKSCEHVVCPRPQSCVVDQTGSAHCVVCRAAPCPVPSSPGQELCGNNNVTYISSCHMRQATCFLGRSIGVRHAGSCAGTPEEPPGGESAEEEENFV
Chain of Neurogenic locus notch homolog protein 3 (Homo sapiens) (Q9UM47 whole entry, looked up): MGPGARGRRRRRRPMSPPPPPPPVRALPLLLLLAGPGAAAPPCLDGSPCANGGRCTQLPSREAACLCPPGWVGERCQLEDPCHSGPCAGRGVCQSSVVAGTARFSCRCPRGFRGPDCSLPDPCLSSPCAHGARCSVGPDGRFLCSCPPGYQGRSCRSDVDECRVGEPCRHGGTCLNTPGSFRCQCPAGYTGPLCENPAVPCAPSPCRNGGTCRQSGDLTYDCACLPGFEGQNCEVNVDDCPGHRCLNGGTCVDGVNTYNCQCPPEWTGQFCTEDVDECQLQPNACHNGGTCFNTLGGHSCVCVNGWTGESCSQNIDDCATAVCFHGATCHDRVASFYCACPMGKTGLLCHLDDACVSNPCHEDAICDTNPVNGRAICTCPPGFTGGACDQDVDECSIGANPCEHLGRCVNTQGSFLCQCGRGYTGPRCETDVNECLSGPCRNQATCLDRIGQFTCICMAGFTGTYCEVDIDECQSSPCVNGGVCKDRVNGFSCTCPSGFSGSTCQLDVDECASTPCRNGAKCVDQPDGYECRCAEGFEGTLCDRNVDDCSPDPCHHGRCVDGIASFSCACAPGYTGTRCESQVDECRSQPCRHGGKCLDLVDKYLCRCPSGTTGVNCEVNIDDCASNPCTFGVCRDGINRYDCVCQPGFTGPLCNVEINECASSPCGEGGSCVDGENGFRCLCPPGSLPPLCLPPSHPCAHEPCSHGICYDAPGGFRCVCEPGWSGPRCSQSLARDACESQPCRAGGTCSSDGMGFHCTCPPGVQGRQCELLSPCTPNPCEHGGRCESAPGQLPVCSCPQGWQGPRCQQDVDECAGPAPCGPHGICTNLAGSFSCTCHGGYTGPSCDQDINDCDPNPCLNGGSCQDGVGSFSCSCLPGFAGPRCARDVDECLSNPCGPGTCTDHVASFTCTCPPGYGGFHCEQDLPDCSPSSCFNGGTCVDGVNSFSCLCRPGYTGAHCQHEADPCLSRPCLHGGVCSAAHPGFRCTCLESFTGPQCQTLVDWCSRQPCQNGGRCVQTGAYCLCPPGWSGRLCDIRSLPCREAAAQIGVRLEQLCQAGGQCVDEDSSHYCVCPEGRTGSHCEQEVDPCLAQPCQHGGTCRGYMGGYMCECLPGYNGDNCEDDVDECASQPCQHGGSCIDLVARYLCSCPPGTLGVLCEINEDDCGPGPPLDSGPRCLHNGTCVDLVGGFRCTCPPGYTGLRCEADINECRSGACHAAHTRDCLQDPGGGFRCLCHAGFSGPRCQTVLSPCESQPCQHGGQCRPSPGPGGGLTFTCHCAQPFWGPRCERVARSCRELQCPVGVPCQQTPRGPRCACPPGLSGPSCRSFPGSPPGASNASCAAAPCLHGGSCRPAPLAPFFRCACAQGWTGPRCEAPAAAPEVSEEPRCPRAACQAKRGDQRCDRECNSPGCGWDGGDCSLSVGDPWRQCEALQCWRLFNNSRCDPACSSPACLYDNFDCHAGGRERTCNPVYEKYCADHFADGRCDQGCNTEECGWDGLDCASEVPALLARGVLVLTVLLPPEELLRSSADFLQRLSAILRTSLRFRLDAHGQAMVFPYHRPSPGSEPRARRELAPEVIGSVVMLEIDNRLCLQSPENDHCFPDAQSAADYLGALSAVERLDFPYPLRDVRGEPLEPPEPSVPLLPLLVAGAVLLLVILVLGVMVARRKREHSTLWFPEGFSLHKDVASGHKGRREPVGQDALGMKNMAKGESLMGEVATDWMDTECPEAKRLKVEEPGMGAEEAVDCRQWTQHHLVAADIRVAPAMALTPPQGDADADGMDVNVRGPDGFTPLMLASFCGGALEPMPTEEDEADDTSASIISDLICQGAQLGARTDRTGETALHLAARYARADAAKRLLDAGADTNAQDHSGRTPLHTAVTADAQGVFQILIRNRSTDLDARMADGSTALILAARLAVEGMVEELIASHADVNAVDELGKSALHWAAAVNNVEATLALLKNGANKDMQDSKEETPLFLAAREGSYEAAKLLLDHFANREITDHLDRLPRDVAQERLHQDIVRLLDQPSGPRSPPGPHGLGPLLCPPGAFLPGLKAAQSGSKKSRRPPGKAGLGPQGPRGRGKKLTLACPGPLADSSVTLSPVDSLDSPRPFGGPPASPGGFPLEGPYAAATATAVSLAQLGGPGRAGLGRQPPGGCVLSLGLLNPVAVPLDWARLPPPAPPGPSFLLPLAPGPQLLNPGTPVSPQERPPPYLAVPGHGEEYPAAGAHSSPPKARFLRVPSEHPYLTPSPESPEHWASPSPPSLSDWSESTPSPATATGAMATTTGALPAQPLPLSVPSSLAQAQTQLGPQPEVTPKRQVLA
Chain of Epidermal growth factor receptor (Homo sapiens) (P00533 whole entry, looked up): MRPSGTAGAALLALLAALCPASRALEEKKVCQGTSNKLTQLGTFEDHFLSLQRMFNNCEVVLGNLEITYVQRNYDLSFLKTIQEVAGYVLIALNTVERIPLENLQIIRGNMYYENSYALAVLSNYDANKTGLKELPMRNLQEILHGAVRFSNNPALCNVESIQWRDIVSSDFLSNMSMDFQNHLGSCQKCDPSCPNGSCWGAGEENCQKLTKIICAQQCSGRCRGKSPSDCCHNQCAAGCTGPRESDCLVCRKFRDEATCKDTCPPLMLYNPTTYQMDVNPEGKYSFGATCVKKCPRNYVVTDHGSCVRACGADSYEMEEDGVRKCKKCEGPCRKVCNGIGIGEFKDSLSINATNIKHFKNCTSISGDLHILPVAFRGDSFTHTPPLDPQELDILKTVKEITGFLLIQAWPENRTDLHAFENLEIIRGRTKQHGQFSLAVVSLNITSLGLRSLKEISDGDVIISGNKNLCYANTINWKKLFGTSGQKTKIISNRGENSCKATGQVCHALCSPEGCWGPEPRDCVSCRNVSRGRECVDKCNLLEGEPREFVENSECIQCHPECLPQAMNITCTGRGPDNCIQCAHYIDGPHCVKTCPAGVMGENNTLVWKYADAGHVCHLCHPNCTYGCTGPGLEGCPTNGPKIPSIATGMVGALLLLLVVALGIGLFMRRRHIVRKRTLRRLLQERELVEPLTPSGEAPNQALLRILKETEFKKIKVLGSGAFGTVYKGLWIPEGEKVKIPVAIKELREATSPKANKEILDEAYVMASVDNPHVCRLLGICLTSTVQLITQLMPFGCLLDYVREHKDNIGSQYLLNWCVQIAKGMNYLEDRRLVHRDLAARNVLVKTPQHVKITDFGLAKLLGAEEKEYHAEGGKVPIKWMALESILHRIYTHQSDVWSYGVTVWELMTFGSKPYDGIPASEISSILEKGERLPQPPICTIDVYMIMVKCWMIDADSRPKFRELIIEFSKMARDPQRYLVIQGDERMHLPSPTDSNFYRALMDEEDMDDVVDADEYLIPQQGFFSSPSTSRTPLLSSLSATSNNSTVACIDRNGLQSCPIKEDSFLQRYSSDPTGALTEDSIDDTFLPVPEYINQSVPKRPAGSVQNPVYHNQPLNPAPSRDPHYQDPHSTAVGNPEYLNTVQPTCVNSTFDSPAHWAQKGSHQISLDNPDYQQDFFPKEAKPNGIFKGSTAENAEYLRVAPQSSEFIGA
Chain of Dickkopf-related protein 1 (Homo sapiens) (O94907 whole entry, looked up): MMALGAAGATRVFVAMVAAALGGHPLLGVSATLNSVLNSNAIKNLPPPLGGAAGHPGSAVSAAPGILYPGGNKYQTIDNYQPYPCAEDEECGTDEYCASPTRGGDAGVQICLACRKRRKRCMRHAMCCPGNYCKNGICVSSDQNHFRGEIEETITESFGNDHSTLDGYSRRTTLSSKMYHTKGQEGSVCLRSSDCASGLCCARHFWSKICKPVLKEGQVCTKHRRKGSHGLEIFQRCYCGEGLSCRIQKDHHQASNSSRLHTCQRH
Chain of Torsin-1A-interacting protein 2 (Homo sapiens) (Q8NFQ8 whole entry, looked up): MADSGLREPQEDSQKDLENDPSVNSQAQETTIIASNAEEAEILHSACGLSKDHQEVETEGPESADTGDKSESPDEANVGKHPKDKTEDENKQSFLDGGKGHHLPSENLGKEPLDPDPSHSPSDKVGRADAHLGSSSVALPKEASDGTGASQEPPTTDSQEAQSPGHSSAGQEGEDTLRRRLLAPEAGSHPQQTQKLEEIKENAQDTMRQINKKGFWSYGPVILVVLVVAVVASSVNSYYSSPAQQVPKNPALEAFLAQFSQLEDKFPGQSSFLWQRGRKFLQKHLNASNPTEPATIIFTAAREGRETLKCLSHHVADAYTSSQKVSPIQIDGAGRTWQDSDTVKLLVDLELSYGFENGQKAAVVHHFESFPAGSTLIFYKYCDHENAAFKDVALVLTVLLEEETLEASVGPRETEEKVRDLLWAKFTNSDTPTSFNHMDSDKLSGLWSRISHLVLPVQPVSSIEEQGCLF
Chain of Fibroblast growth factor 10 (Homo sapiens) (O15520 whole entry, looked up): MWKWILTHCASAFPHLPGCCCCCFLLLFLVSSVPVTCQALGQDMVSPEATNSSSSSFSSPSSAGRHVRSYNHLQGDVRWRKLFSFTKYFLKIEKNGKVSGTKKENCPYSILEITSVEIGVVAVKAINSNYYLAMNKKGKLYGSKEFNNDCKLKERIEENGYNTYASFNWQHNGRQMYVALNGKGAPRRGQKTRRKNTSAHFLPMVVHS

For the molecule `CC(CO)N1C(=O)[C@@H]2[C@H]3C(=O)OCC=C[C@H]3OC23C=CCN(Cc2ccccc2)C(=O)[C@@H]13` (stereo not given in full), the composite z-score was -1.28 in experiment [1]; 1.41 in experiment [5]; -0.219 in experiment [7]; -0.662 in experiment [8]; 0.0095 in experiment [9]; -0.206 in [10]. Also, the composite z-score in experiment [11] is 0.978; in [12], -0.321; in experiment [13], 0.247; in experiment [15], -0.49; in experiment [16] it was -1.23; in experiment [17] it was -1.18. Besides, the values for the composite z-score in [18], in experiment [19] and in experiment [20] were -0.578, -0.567 and 0.056, respectively. Moreover, the z-score in experiment [2] is -0.163 (inactive); in experiment [3], -0.528 (inactive); in experiment [4] it was -1.45 (inactive); in experiment [6], 2.31 (inactive); in experiment [14], -1.11 (inactive).

For the molecule `CN1C(=O)C2C=CC(C(O)c3cccc4ccccc34)N(N3CCCCC3)C2C1=O` (stereo not given), the composite z-score in [1] was 1.55; in experiment [5] it was 2.86; in experiment [7], 0.101; in experiment [8], 0.354; in experiment [9], 1.1; in experiment [10], 0.299. Also, the composite z-score in [11] turned out to be 1.52; in experiment [12], 1.11; in experiment [13], 1.21; in experiment [15] it was 0.595; in [16] it was 1.31; in experiment [17], 0.396. For the same molecule, the composite z-score in [18] was found to be 1.09; in experiment [19], 0.353; in experiment [20], 0.784. Further, the z-score in [2] is -0.0899 (inactive); in experiment [3], 1.13 (inactive); in [4] it was 0.579 (inactive); in experiment [6] it was -1.09 (inactive); in [14], 1.81 (inactive).

Turning to `COCCOC(=O)N1C(=O)[C@@]2(c3cc(C#CCNC(N)=O)ccc31)[C@H](C(=O)N1CCc3cc(OC)c(OC)cc3C1)[C@H]1C(=O)O[C@H](c3ccccc3)[C@H](c3ccccc3)N1[C@@H]2c1ccccc1OCCO`, the composite z-score in [1] was 1.37; in [5], 2.14; in experiment [7] it was 0.0253; in experiment [8], 1.36; in experiment [9], 1.11; in [10], -0.0734. For the same molecule, the composite z-score stood at 1.26 in experiment [11]; 0.073 in experiment [12]; 0.315 in [13]; 1.41 in experiment [15]; 1.14 in experiment [16]; 0.873 in experiment [17]. Further, the composite z-score in experiment [18] was found to be 1.14; in experiment [19], 0.246; in [20] it was 0.586. In addition, the z-score in [2] was -0.959 (inactive); in [3], 0.319 (inactive); in [4], 3.2 (inactive); in experiment [6], 1.16 (inactive); in experiment [14], 0.0466 (inactive).

As to `COCCCNC(=O)[C@]1(CCS(=O)(=O)c2ccccc2)N=C(c2ccc(OCCCO)cc2)O[C@@H]1c1ccccc1CN=[N+]=[N-]`, the composite z-score amounted to 1.55 in experiment [1]; 3.47 in experiment [5]; 0.417 in experiment [7]; 0.896 in [8]; 1.02 in experiment [9]; 0.455 in [10]. Besides, the composite z-score was 1.51 in experiment [11]; 1.41 in experiment [12]; 1.26 in [13]; 1.54 in [15]; 1.32 in experiment [16]; 0.233 in experiment [17]. The composite z-score in [18] is 1.2; in experiment [19] it was -0.0602; in experiment [20] it was 0.746. Also, the z-score is 1.52 (inactive) in [2]; 0.971 (inactive) in [3]; 2.59 (inactive) in [4]; 0.773 (inactive) in experiment [6]; -0.325 (inactive) in experiment [14].

With `O=C1OCC=C[C@H]2OC34C=CCN(Cc5ccccc5)C(=O)[C@H]3N(CCCCCCO)C(=O)[C@@H]4[C@@H]12` (stereo not given in full), the composite z-score in [1] was -0.325; in [5], 1.76; in [7], 0.0124; in experiment [8], -0.742; in [9], -0.153; in experiment [10] it was -0.159. The composite z-score was 1.82 in [11]; -0.305 in experiment [12]; 0.777 in experiment [13]; -0.735 in experiment [15]; -0.868 in experiment [16]; -0.825 in experiment [17]. Besides, the composite z-score is -0.608 in experiment [18], -1.03 in [19] and 0.652 in experiment [20]. In addition, the z-score in [2] was -0.997 (inactive); in experiment [3], 0.0262 (inactive); in experiment [4], -1.53 (inactive); in experiment [6], 2.11 (inactive); in experiment [14] it was 0.148 (inactive).
